± gives the standard deviation of the averaged measurements. Whole data set: some 25,000 sequences, median “ln(normalized median fluorescence intensity)” near 8.9, cut for the highest 2% near 10. The entries come from a sample that favours the highest values as a whole.
These sequences were tested on PfAP2-LT AP2 domain (GST-tagged) (assay: gcPBM binding intensity (ln(normalized median fluorescence intensity)); higher = stronger DNA binding).
How it was run: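 Using an Agilent 4 × 180k array, primer-extended double-stranded 36-bp intergenic genomic probes and negative controls were exposed for 1 h to GST-fused P. falciparum DNA-binding domains expressed in E. coli. Binding was carried out in 1× PBS with 1% milk, 0.2 mg/ml BSA, 0.5% salmon testes DNA and 0.03% Triton X-100, and protein was detected with Alexa488 anti-GST antibody and a 488 nm scan. Binding intensity is the highest Masliner-normalised natural-log median intensity across replicate spots of either probe orientation.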

| Sequence | gcPBM binding intensity (ln) |
| --- | --- |
| TAAAAGTTTTTATACATACACACCTATAAATTAAGT [CACACA_site2446] | 8.72 ± 0.36 |
| AAAAAAAAAAAACACACACACAAAAAAAAATATATA [CACACA_site1105] | 9.85 ± 0.54 |
| ATACAAAAGGGGAATACACACACATATATATATATA [CACACA_site8694] | 10.12 ± 0.021 |
| TGGTATATATTTCCTTGTACATATAATATATATTGT [XGTACX_site3961] | 8.94 ± 0.51 |
| AACTTACTTGGACATACACACATATATATATATATA [CACACA_site2978] | 9.78 ± 0.3 |
| TATATTGCCCTTCACACACACACATATATATATATA [CACACA_site2492] | 10 ± 0.13 |
| ATTTCTCTATCGTAATGTACATAAAAAATGAAAAAA [XGTACX_site1201] | 8.51 ± 0.51 |
| GTTAATATTTTTGGGGGTACTTAAAAAAAAAAAAAA [XGTACX_site1477] | 8.525 ± 0.021 |
| AAAAAAAGATTATACACACACATATATAAACATACA [CACACA_site4553] | 9.54 ± 0.3 |
| TTATTTATAATATATACACACTAACATTATTTATCC [CACACA_site4835] | 8.8 ± 0.51 |
| CATAAATACAGATATACACACATATATATATATATA [CACACA_site4528] | 9.7 ± 0.45 |
| CCCCCCGTGTTATATACACACATAATCAAATAAAAT [CACACA_site4111] | 11.1 ± 0.44 |
| ACCATTTGTAGGTAAACACACATTATTATTAATATC [CACACA_site2635] | 8.93 ± 0.4 |
| TACAAAAGTTAAACATGTACTTAATTATATGTTTTT [XGTACX_site2852] | 8.57 ± 0.44 |
| CATACAGATGGACACACACACACACCCACAGACAAA [CACACA_site4431] | 9.93 ± 0.36 |
| TGAAGCAAAAACAAAACACACATATAAATAAATAAA [CACACA_site3925] | 9.15 ± 0.52 |
| AACAATCAAATAGACACACACACACCCAAACATAAA [CACACA_site2757] | 10.1 ± 0.11 |
| AAAAACAACACAGATAAATTAACACACACACACATA [XGTACX_negctrl_site588] | 10.1 ± 0.12 |
| TATTTATTAAAACACACACACACACCCACAAAATAA [CACACA_site241] | 10.04 ± 0.099 |
| AAAAAAAAAAAAAAAACACACATACACCCCCACCCA [CACACA_site9117] | 9.89 ± 0.18 |

| Sequence | gcPBM binding intensity (ln) |
| --- | --- |
| AAAAAAAAAAAAAAAACACACACATATATATATATA [CACACA_site8571] | 9.72 ± 0.29 |
| CATATACGCAAACACACACACATATATATATATATA [CACACA_site501] | 10.3 ± 0.27 |
| TACACCCACCCACATACACACACATACACATATATA [CACACA_site8503] | 10.1 ± 0.21 |
| CAAAAAAACAAACACACACACACACCGATATATATA [CACACA_site9218] | 10.1 ± 0.23 |
| CAGTGCCAAATTAGCACACACATATATACATGAATT [CACACA_site2814] | 9.3 ± 0.38 |
| AAAAAAAAAAAAAAAACATGCAGTTAGTGGTTTTTT [TGCATGCA_site243] | 8.82 ± 0.4 |
| ATAAAATAAAACAACACACACGAATGTATAAATATA [CACACA_site4643] | 9.53 ± 0.36 |
| AATATATAAACATATACACACAAAAACATATATATA [CACACA_site4855] | 9.21 ± 0.33 |
| ATTTGGCATAGACACACACACACACGCACGCACATA [CACACA_site6424] | 10.3 ± 0.28 |
| AACAAATACGGACACACACACACACTAGAAAAAAAA [CACACA_site4442] | 9.82 ± 0.29 |
| TACAAACACCCATATACACACAAAAAAAAAATAAAA [CACACA_site5421] | 9.24 ± 0.49 |
| CATACACAAGAAAATTCACACACACCCATATATATA [CACACA_site9288] | 9.87 ± 0.23 |
| GCGTTGTTTTTAAAAAGTACATTTTTATATAAGTTA [XGTACX_site8780] | 8.54 ± 0.46 |
| CATATTATATTTTCATGTACACATAACATATTTATA [XGTACX_site4787] | 8.76 ± 0.42 |
| GTTACACAAACAAACACACACACACGCACGCACAAA [CACACA_site7191] | 10 ± 0.2 |
| TATAACATAAAACACACACACATACATACACAAAAA [CACACA_site1804] | 10.1 ± 0.15 |
| AATAATATATTTAGGGGTACATAATAATATATTTTA [XGTACX_site8366] | 8.66 ± 0.3 |
| CATAAAAATATTAATAAACACACAATCAGATATTGA [CACACA_site9032] | 8.87 ± 0.45 |
| TGTAAGTTGATATAATGTACATGTTTGATTTTTTTT [XGTACX_site7687] | 8.71 ± 0.47 |
| TATAACAATTTTTATGCATGCGACTATAATATTTTT [TGCATGCA_site508] | 8.92 ± 0.42 |

| Sequence | gcPBM binding intensity (ln) |
| --- | --- |
| AAAAAAAAAATACATACACACACACCCACCCATATA [CACACA_site9187] | 10.18 ± 0.021 |
| ATGGGACATATATATACACACATATATATATATATA [CACACA_site1202] | 9.96 ± 0.24 |
| AATATAAATAATGTTAAACACACATACCGATATATA [CACACA_site8869] | 9.02 ± 0.45 |
| ATATATATATATATATGTACATATGTATATTTTTTT [XGTACX_site1299] | 9.77 ± 0.44 |
| AATAGGATATGGTACATTTTTTGTATACTTTTTGTT [CACACA_negctrl_site1804] | 8.91 ± 0.47 |
| TATACATACCCACCCACACACAAAAAAAAAAAAAAA [CACACA_site4632] | 9.76 ± 0.3 |
| AACAAATACGAACACACACACACACTAAAAAAAAAA [CACACA_site6386] | 10.3 ± 0.2 |
| AAAAGGAAAAATATCACACATATATATATATATATA [CACACA_site5586] | 9.76 ± 0.45 |
| ATGAAAAAAAAAAAAAAAAAAAAAAAAAAAAAAATA [CACACA_negctrl_site1083] | 8.37 ± 0.55 |
| AAATAATCATAAAATAAACACACATATATAAATATA [CACACA_site7981] | 8.89 ± 0.42 |
| TGAACAGACGAGCACACACACACATATATATATATA [CACACA_site1019] | 10.3 ± 0.2 |
| AAAAAAAAAAAAAAAACACACATACACCCAGACACA [CACACA_site5807] | 9.71 ± 0.18 |
| CATACTCACCAACACACACACACACCCATATAGAAT [CACACA_site592] | 10.2 ± 0.28 |
| TAATAAATAAGACACACACACATATATATATATTAT [CACACA_site1389] | 9.8 ± 0.2 |
| AAAAAAAAAAAACACACACACACACCCATACATACA [CACACA_site707] | 10.4 ± 0.14 |
| GAGAGAGAAATAAAAAGTACATACATATATATACAT [XGTACX_site2267] | 8.84 ± 0.58 |
| GTTACATACAGATACACACACATATATATATATATA [CACACA_site4652] | 10.2 ± 0.4 |
| AAAAAAAAAAAAAACACACACACACCCAAATATATA [CACACA_site1169] | 10.2 ± 0.44 |
| TATACATATATATACACACACACATATATATATATA [CACACA_site1299] | 9.9 ± 0.42 |

From the supplement of paper PMC11417369
